# Experimental data taken from PubChem BioAssay (EPA / NIEHS).
# Several values for one entry are separate records, joined by “and”; a condition that tells them apart may be missing. Equal values may be shown once. Some compounds were tested as several samples or in several runs, with calls that do not always agree. Activity calls are given as the source filed them. Rule for the calls: active = hit-call score of the fitted dose curve at least 0.9, where 1 is the maximum; inactive = score below 0.9.
# Legend:
# [1] = read-out: Interleukin-1 alpha (IL1a), IL1A (gene 3552); test: BSK_KF3CT_IL1a: BioMAP Diversity Plus: KF3CT Assay for Interleukin-1 alpha (IL1a) Biomarker Activity (AID 2283070); conditions: primary human keratinocytes with fibroblasts; actives raise or lower the signal
# In short: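 Primary skin co-culture (keratinocytes, foreskin fibroblasts), 24 h exposure; ELISA for IL-1a; bidirectional curve fit vs DMSO.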
# [2] = read-out: TIMP metallopeptidase inhibitor 2 (TIMP2), TIMP2 (gene 7077); test: BSK_KF3CT_TIMP2: BioMAP Diversity Plus: KF3CT Assay for TIMP metallopeptidase inhibitor 2 (TIMP2) Biomarker Activity (AID 2283071); conditions: primary human keratinocytes with fibroblasts; actives raise or lower the signal
# In short: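 Measurements come from ELISA detection of TIMP-2 at 24 hours in a dosed human keratinocyte and foreskin fibroblast co-culture. DMSO serves as negative control and baseline.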
# [3] = read-out: C-C motif chemokine 2 (Homo sapiens) (UniProt P13500); test: BSK_KF3CT_MCP1: BioMAP Diversity Plus: KF3CT Assay for Monocyte Chemoattractant Protein 1 (MCP1/CCL2) Biomarker Activity (AID 2283073); conditions: primary human keratinocytes with fibroblasts; actives raise or lower the signal
# In short: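 Biomarker MCP-1 is measured by ELISA in primary human keratinocytes co-cultured with foreskin fibroblasts, 24 h after chemical treatment; DMSO serves as the negative control and activity baseline.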
# [4] = read-out: Matrix Metallopeptidase 9 (MMP9), MMP9 (gene 4318); test: BSK_KF3CT_MMP9: BioMAP Diversity Plus: KF3CT Assay for Matrix Metallopeptidase 9 (MMP9) Biomarker Activity (AID 2283074); conditions: primary human keratinocytes with fibroblasts; actives raise or lower the signal;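 for AC50: MMP9 protein level quantified by ELISA in the co-culture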
# In short: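 ELISA read-out of MMP-9 at 24 h post-dosing in a co-culture of human skin keratinocytes and foreskin fibroblasts. Gain or loss of signal was fitted in both directions against DMSO.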
# CD40, CD40 (gene 958) [5] = test: BSK_LPS_CD40: BioMAP Diversity Plus: LPS Assay for CD40 Biomarker Activity (AID 2283076); conditions: primary human HUVEC with PBMC; actives raise or lower the signal
# In short: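 Using a multiplexed primary human co-culture (umbilical vein endothelium plus PBMC), CD40 was read by ELISA 24 h after dosing, with cytotoxicity tracked by sulforhodamine B staining of parallel cultures and activity fitted bidirectionally versus DMSO.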
# [6] = read-out: E-selectin (Homo sapiens) (UniProt P16581); test: BSK_LPS_Eselectin: BioMAP Diversity Plus: LPS Assay for Eselectin Biomarker Activity (AID 2283077); conditions: primary human HUVEC with PBMC; actives raise or lower the signal
# In short: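 Dose chemical onto LPS-driven HUVEC/PBMC co-culture; after 24 h, run ELISA for E-selectin; fit up- and down-going responses relative to DMSO control.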
# [7] = read-out: Interleukin-8 (IL8), CXCL8 (gene 3576); test: BSK_LPS_IL8: BioMAP Diversity Plus: LPS Assay for Interleukin-8 (IL8) Biomarker Activity (AID 2283078); conditions: primary human HUVEC with PBMC; actives raise or lower the signal
# In short: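 In this LPS system, chemical-treated human umbilical vein endothelium/PBMC co-cultures were harvested at 24 h for IL-8 ELISA.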
# [8] = BSK_LPS_SRB: Viability Assessment in the BioMAP Diversity Plus: LPS Assay (AID 2283079); conditions: primary human HUVEC with PBMC;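 note: total protein by sulforhodamine B absorbance as a cytotoxicity measure; measured one day after compound addition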
# In short: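 Cytotoxicity endpoint in human endothelial–PBMC co-culture: 24 h exposure, then SRB (0.1%) staining, 560 nm read.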
# [9] = read-out: Interleukin-1 alpha (IL1a), IL1A (gene 3552); test: BSK_LPS_IL1a: BioMAP Diversity Plus: LPS Assay for Interleukin-1 alpha (IL1a) Biomarker Activity (AID 2283080); conditions: primary human HUVEC with PBMC; actives raise or lower the signal
# In short: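 Primary human HUVEC and PBMC co-culture stimulated with LPS is dosed and harvested at 24 h. Both increases and decreases in ELISA-measured IL-1a are scored relative to DMSO.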
# [10] = read-out: Monocyte Chemoattractant Protein-1 (MCP1), CCL2 (gene 6347); test: BSK_LPS_MCP1: BioMAP Diversity Plus: LPS Assay for Monocyte Chemoattractant Protein-1 (MCP1) Biomarker Activity (AID 2283081); conditions: primary human HUVEC with PBMC; actives raise or lower the signal;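 for AC50: secreted MCP-1 protein quantified by ELISA in culture supernatant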
# In short: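 Values derive from bidirectional fitting against DMSO of ELISA-measured MCP-1 in a human primary endothelial and mononuclear cell co-culture, 24 h after chemical addition under LPS activation.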
# [11] = BSK_LPS_PGE2: BioMAP Diversity Plus: LPS Assay for Prostaglandin E2 (PGE2) Biomarker Activity (AID 2283082); conditions: primary human HUVEC with PBMC; actives raise or lower the signal;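 for AC50: secreted prostaglandin E2 measured by ELISA in LPS-stimulated co-culture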
# In short: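 Primary human endothelial cells and blood mononuclear cells, co-cultured with LPS, receive test chemical; PGE2 ELISA follows at 24 h, with SRB-stained parallel cultures flagging cytotoxicity.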
# [12] = read-out: Macrophage colony-stimulating factor (MCSF), CSF1 (gene 1435); test: BSK_LPS_MCSF: BioMAP Diversity Plus: LPS Assay for Macrophage colony-stimulating factor (MCSF) Biomarker Activity (AID 2283083); conditions: primary human HUVEC with PBMC; actives raise or lower the signal
# In short: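 Bidirectional fit versus DMSO of ELISA-measured M-CSF in co-cultured human umbilical vein endothelial cells and PBMC, sampled 24 h after dosing.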
# [13] = read-out: Tissue Factor, F3 (gene 2152); test: BSK_LPS_TissueFactor: BioMAP Diversity Plus: LPS Assay for Tissue Factor Biomarker Activity (AID 2283084); conditions: primary human HUVEC with PBMC; actives raise or lower the signal
# In short: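 Read-out: CD142 ELISA, 24 h. System: LPS-driven human endothelial/PBMC co-culture. Analysis: up- or down-signal fitted against DMSO.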
# [14] = read-out: Tumor necrosis factor (Homo sapiens) (UniProt P01375); test: BSK_LPS_TNFa: BioMAP Diversity Plus: LPS Assay for Tumour Necrosis Factor alpha (TNFa) Biomarker Activity (AID 2283085); conditions: primary human HUVEC with PBMC; actives raise or lower the signal
# In short: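 ELISA-based TNFa endpoint in a human endothelial–PBMC co-culture sampled 24 h post-exposure. Curves were fitted in both directions using DMSO as baseline of activity.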
# [15] = read-out: Vascular cell adhesion molecule 1 (VCAM1), VCAM1 (gene 7412); test: BSK_LPS_VCAM1: BioMAP Diversity Plus: LPS Assay for Vascular cell adhesion molecule 1 (VCAM1) Biomarker Activity (AID 2283086); conditions: primary human HUVEC with PBMC; actives raise or lower the signal
# In short: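 Measured by ELISA: VCAM-1 in LPS-activated HUVEC/PBMC co-cultures 24 h after treatment. Values reflect bidirectional fitting with DMSO as baseline.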
# CD38, CD38 (gene 952) = test: BSK_SAg_CD38: BioMAP Diversity Plus: SAg Assay for CD38 Biomarker Activity (AID 2283087); conditions: primary human HUVEC with PBMC; actives raise or lower the signal
# In short: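 Measures CD38 on a human endothelial/PBMC co-culture driven by SEB and TSST-1, 24 h after compound exposure, using ELISA with fluorescence detection; DMSO defines baseline for bidirectional curve fitting.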
# CD40, CD40 (gene 958) [16] = test: BSK_SAg_CD40: BioMAP Diversity Plus: SAg Assay for CD40 Biomarker Activity (AID 2283088); conditions: primary human HUVEC with PBMC; actives raise or lower the signal
# In short: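 Endpoint derived by fitting increases or decreases versus DMSO controls. CD40 is detected by fluorescence ELISA in a human vascular co-culture of endothelium and PBMC at 24 h.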
# [17] = read-out: Transforming growth factor beta 1 (TGFb1), TGFB1 (gene 7040); test: BSK_KF3CT_TGFb1: BioMAP Diversity Plus: KF3CT Assay for Transforming growth factor beta 1 (TGFb1) Biomarker Activity (AID 2283072); conditions: primary human keratinocytes with fibroblasts; actives raise or lower the signal
# In short: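 TGF-b1 ELISA on a 24 h dosed co-culture of human keratinocytes and foreskin fibroblasts; cytotoxicity tracked in parallel cultures by SRB staining.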
# [18] = read-out: urokinase plasminogen activator (uPA), PLAU (gene 5328); test: BSK_KF3CT_uPA: BioMAP Diversity Plus: KF3CT Assay for urokinase plasminogen activator (uPA) Biomarker Activity (AID 2283075); conditions: primary human keratinocytes with fibroblasts; actives raise or lower the signal
# In short: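 Skin co-culture (keratinocytes + foreskin fibroblasts), human primary; 24 h post-dose; uPA by ELISA; gain/loss fit vs DMSO baseline.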
# Sequence of Tumor necrosis factor (Homo sapiens) (P01375 whole entry, looked up): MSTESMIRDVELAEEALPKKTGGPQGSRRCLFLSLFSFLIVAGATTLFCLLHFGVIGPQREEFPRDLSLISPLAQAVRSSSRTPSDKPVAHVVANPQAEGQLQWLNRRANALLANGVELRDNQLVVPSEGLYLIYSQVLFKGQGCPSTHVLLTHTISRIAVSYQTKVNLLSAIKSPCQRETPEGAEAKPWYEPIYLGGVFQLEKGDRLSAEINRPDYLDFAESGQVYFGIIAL
# Sequence of E-selectin (Homo sapiens) (P16581 whole entry, looked up): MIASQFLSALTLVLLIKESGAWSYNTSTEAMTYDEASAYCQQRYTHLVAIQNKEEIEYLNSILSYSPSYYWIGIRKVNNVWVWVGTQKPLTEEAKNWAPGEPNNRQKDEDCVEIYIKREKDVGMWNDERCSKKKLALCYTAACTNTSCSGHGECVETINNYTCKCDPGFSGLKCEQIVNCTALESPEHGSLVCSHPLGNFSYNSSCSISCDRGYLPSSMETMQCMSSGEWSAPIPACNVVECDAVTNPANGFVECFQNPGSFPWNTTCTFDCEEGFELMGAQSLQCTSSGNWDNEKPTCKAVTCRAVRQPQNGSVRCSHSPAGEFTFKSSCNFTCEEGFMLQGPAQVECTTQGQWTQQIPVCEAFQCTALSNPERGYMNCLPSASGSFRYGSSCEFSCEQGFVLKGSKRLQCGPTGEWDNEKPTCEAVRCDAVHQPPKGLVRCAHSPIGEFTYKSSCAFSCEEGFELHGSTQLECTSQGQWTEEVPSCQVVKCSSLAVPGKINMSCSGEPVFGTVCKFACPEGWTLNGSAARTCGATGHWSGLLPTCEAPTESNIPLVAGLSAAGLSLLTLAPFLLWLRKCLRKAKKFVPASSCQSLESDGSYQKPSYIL
compound,measurement,setting,value
O=C(O)C=C(C(F)(F)F)C(F)(F)F,outcome,[1],inactive
same,outcome,[2],inactive
same,outcome,[3],inactive
same,AC50,[4],8.2 µM (active)
same,outcome,[4],inactive
same,AC50,"CD40, CD40 (gene 958) [5]",19.6 µM (active)
same,outcome,"CD40, CD40 (gene 958) [5]",inactive
same,outcome,[6],inactive
same,outcome,[7],inactive
same,outcome,[8],inactive
same,outcome,[9],inactive
same,outcome,[10],inactive
same,outcome,[11],inactive
same,AC50,[12],8.27 µM (active)
same,outcome,[12],inactive
same,outcome,[13],inactive
same,outcome,[14],inactive
same,AC50,[15],10.5 µM (active) and 10.2 µM (active)
same,outcome,"CD38, CD38 (gene 952)",inactive
same,AC50,"CD40, CD40 (gene 958) [16]",40.3 µM (active)
same,outcome,"CD40, CD40 (gene 958) [16]",inactive
CCc1c(Br)c(Br)c(Br)c(Br)c1Br,outcome,[1],inactive
same,outcome,[2],inactive
same,outcome,[17],inactive
same,outcome,[3],inactive
same,outcome,[4],inactive
same,outcome,[18],inactive
same,outcome,"CD40, CD40 (gene 958) [5]",inactive
same,outcome,[6],inactive
same,outcome,[7],inactive
same,outcome,[8],inactive
same,outcome,[9],inactive
same,outcome,[10],inactive
same,outcome,[11],inactive
same,outcome,[12],inactive
same,outcome,[13],inactive
same,outcome,[14],inactive
same,outcome,[15],inactive
same,AC50,"CD38, CD38 (gene 952)",20 µM (active)
same,outcome,"CD40, CD40 (gene 958) [16]",inactive
O[Si](c1ccccc1)(c1ccccc1)c1ccccc1,outcome,[1],inactive
same,AC50,[2],10.3 µM (active)
same,AC50,[17],20 µM (active)
same,outcome,[3],inactive
same,AC50,[4],6.74 µM (active)
same,AC50,"CD40, CD40 (gene 958) [5]",24.4 µM (active)
same,outcome,[6],inactive
same,outcome,[7],inactive
same,AC50,[8],28.6 µM (active)
same,outcome,[9],inactive
same,AC50,[10],28.9 µM (active)
same,AC50,[11],11.6 µM (active)
same,AC50,[12],20 µM (active)
same,outcome,[13],inactive
same,outcome,[14],inactive
same,outcome,[15],inactive
same,AC50,"CD38, CD38 (gene 952)",32.6 µM (active)
same,AC50,"CD40, CD40 (gene 958) [16]",29.6 µM (active)
CC(C)(C)C(=O)CC(=O)C(F)(F)C(F)(F)C(F)(F)F,outcome,[1],inactive
same,outcome,[2],inactive
same,outcome,[3],inactive
same,outcome,[4],inactive
same,outcome,[18],inactive
same,outcome,"CD40, CD40 (gene 958) [5]",inactive
same,outcome,[6],inactive
same,outcome,[7],inactive
same,outcome,[8],inactive
same,outcome,[9],inactive
same,outcome,[10],inactive
same,AC50,[11],30 µM (active)
same,outcome,[11],inactive
same,outcome,[12],inactive
same,outcome,[13],inactive
same,outcome,[14],inactive
same,outcome,[15],inactive
same,outcome,"CD38, CD38 (gene 952)",inactive
same,outcome,"CD40, CD40 (gene 958) [16]",inactive
